Measured values from PubChem BioAssay AID488821 (National Center for Advancing Translational Sciences (NCATS), 2010).
Inconclusive results are not listed. Calls of active or inactive are those of the source. The call rests on the fitted dose curve; in most records, active means well fitted inhibition curve with a large enough effect; inconclusive means small, poorly fitted or top-dose-only effect, or effect the other way; inactive means flat fitted curve, though single readings scatter.

test: Counterscreen Assay for Enhancers of SMN2 Splice Variant Expression: Modulation of SMN1 Expression for Further Probe SAR; settings: HEK293 SMN1-luciferase reporter, luminescence, 30-36 h; series mostly up to 46.1 µM; activity change, negative = inhibition: at the top concentration
Description: NIH Chemical Genomics Center [NCGC] NIH Molecular Libraries Probe Production centers Network [MLPCN] MLPCN Grant: R03 MH084179-01 Assay Submitter (PI): Elliot Androphy NCGC Assay Overview: Spinal muscular atrophy (SMA) is caused by insufficient levels of the survival motor neuron protein SMN. The SMN locus on chromosome 5q13 contains two inverted copies of SMN called SMN1 and SMN2 which are 99% identical at the amino acid level. SMN1 is a fully functional protein and SMN2 skips exon 7 90% of the time. Skipping of exon 7 produces non-functional protein product. 10% of the SMN2 protein includes exon 7 and is fully functional. In the SMA disease state, mutations in the SMN1 locus are the cause of the disease state. Because only 10% of SMN2 is of the fully functional form, it is not sufficient to overcome the deficiency produced by the loss of the SMN1 product. A therapy that either increases the amount of SMN2 product made increases the inclusion of exon 7 has been proposed for the treatment of SMA. We have designed an assay to identify small molecules that can increase the amount of functional SMN2 product by appending a luciferase reporter gene after the native SMN2 gene, such that inclusion of exon 7 in the expressed product places the luciferase sequence in frame, thus generating functional luciferase enzyme. As a counterscreen for nonspecific modulators of expression, we have run compounds through a similar assay that measures expression of an SMN1-luciferase chimera.
NCGC Assay Protocol Summary: This screen utilizes a luciferase reporter gene assay, combining the promoter with the major portion of the native SMN1 cDNA (exons 1 -7, intron 8 , exon 8 fused to luciferase) stably expressed in HEK293 cells. Compounds that increase luciferase signal presumably enhance expression of the functional SMN1 splice variant. Passaging media contained DMEM w/ glutamax (+phenol red) 10% FCS, 1x pen/strep, 200 ug/ml hygro, 1x sodium pyruvate. Assay media contained DMEM w/ glutamax (-phenol red) 10% FCS, 1x pen strep, 1x pyruvate Sequence, Parameter, Value, Description (1) Cells, 5 uL, 2000 cells/well, 1536 TC treated White solid bottom plate (2) Time, 10-12 hours, 37C 5% CO2 (3) Compound, 23 nl, MLSMR Library (4) Control Compound, 23 nL, Sodium butyrate st 4.5mM (final) conc (5) Time, 30-36 hours, 37C 5% CO2 (6) Reagent, 3 ul, One Glo (TM) from Promega (7) Time, 5-15 minutes, Room temp (8) Detector, Viewlux: luminescent read, 60 second integration, high speed 2x binning Keywords: Spinal muscular atrophy, SMA, SMN2, high throughput screening, MLSMR, MLPCN, NIH Roadmap, qHTS and NCGC

Q: Which “activity change, negative = inhibition” value does the source give for `CN(C)c1cccc(-c2ccnc(N3CCC(C(N)=O)CC3)n2)c1` here?
A: -22% (inactive)

Q: Which Potency does the source give for `NC1CCN(c2nc(-c3ccc(Br)cc3)cs2)CC1` here?
A: 19.4 µM (active)

Q: With `CCOc1ccc(-c2csc(N3CCC(C(N)=O)CC3)n2)cc1` as the molecule, how does the “activity change, negative = inhibition” value read?
A: -16.1% (inactive)

Q: Which “activity change, negative = inhibition” value does the source give for `NC(=O)C1CCN(c2nc(-c3cccc(C(F)(F)F)c3)cs2)CC1` here?
A: 28.5% (inactive)

Q: With `NC(=O)C1CCN(c2ncc(Br)s2)CC1` as the molecule, how does the “activity change, negative = inhibition” value read?
A: -5.62% (inactive)

Q: For `CN(C)c1cccc(-c2nccc(N3CCC(C(N)=O)CC3)n2)c1`, which “activity change, negative = inhibition” value is on record?
A: 14.2% (inactive)

Q: Which “activity change, negative = inhibition” value does the source give for `NC(=O)C1CCN(c2nc(-c3ccccc3Cl)cs2)CC1` here?
A: -10.1% (inactive)

Q: For `NC(=O)C1CCN(c2nc(-c3cccc(F)c3)cs2)CC1`, which “activity change, negative = inhibition” value is on record?
A: -5.59% (inactive)

Q: Which Potency does the source give for `O=C(Nc1ccccc1)C1CCN(c2ncc(-c3ccc4c(c3)OCCCO4)s2)CC1` here?
A: 0.487 µM (active)

Q: For `O=C(NCc1ccccc1)C1CCN(c2nc(-c3ccc(Br)cc3)cs2)CC1`, which “activity change, negative = inhibition” value is on record?
A: -14.5% (inactive)

Q: With `N#CC1CCN(c2nc(-c3ccc(Br)cc3)cs2)CC1` as the molecule, how does the “activity change, negative = inhibition” value read?
A: -22% (inactive)

Q: Which “activity change, negative = inhibition” value does the source give for `NC(=O)C1CCN(c2nc(-c3cccc([N+](=O)[O-])c3)cs2)CC1` here?
A: 9.79% (inactive)

Q: For `CN(C)c1cccc(-c2cc(N3CCC(C(N)=O)CC3)ncn2)c1`, which “activity change, negative = inhibition” value is on record?
A: -22.8% (inactive)

Q: Which “activity change, negative = inhibition” value does the source give for `CC(=O)Nc1ccc(-c2csc(N3CCC(C(N)=O)CC3)n2)cc1` here?
A: 17.6% (inactive)

Q: For `O=C(NCCc1ccccc1)C1CCN(c2nc(-c3ccc(Br)cc3)cs2)CC1`, which “activity change, negative = inhibition” value is on record?
A: -15.8% (inactive)

Q: With `NC(=O)C1CCN(c2ncc(-c3ccc(Cl)cc3)s2)CC1` as the molecule, how does the Potency read?
A: 9.72 µM (active)

Q: With `CS(=O)(=O)N1CCN(c2nc(-c3ccc(Br)cc3)cs2)CC1` as the molecule, how does the “activity change, negative = inhibition” value read?
A: -18.3% (inactive)

Q: For `Nc1nc(N)c2c(OCC3CCN(Cc4ccccc4F)CC3)cccc2n1`, which Potency is on record?
A: 19.4 µM (active)

Q: For `CC(C)Oc1cccc(-c2ccnc(N3CCC(C(N)=O)CC3)n2)c1`, which Potency is on record?
A: 9.72 µM (active)

Q: Which Potency does the source give for `CN(C)c1cccc(-c2cnc(N3CCC(C(N)=O)CC3)nc2)c1` here?
A: 1.22 µM (active)

Q: With `CNC(=O)C1CCN(c2nc(-c3ccc(Br)cc3)cs2)CC1` as the molecule, how does the “activity change, negative = inhibition” value read?
A: -20.8% (inactive)

Q: For `CC(C)Oc1cccc(-c2cnc(N3CCC(C(N)=O)CC3)s2)c1`, which Potency is on record?
A: 4.87 µM (active)

Q: For `CC(=O)N1CCN(c2nc(-c3ccc(Br)cc3)cs2)CC1`, which Potency is on record?
A: 15.4 µM (active)

Q: With `Cc1ccc(-c2cnc(N3CCC(C(N)=O)CC3)s2)cc1` as the molecule, how does the Potency read?
A: 2.44 µM (active)

Q: For `O=C(NCCCCc1ccccc1)C1CCN(c2nc(-c3ccc(Br)cc3)cs2)CC1`, which “activity change, negative = inhibition” value is on record?
A: -12.8% (inactive)

Q: Which “activity change, negative = inhibition” value does the source give for `COc1ccc(-c2cnc(N3CCC(C(N)=O)CC3)s2)cc1OC` here?
A: -10.1% (inactive)

Q: For `NC(=O)C1CCN(c2nc(-c3ccc(OC(F)(F)F)cc3)cs2)CC1`, which “activity change, negative = inhibition” value is on record?
A: 5.89% (inactive)

Q: With `O=C(Nc1ccccc1)C1CCN(c2nc(-c3ccc(Br)cc3)cs2)CC1` as the molecule, how does the “activity change, negative = inhibition” value read?
A: -16.1% (inactive)

Q: For `N#Cc1cccc(-c2csc(N3CCC(C(N)=O)CC3)n2)c1`, which “activity change, negative = inhibition” value is on record?
A: 6.78% (inactive)

Q: With `CC(=O)C1CCN(c2ncc(-c3cccc(N(C)C)c3)s2)CC1` as the molecule, how does the Potency read?
A: 12.2 µM (active)

Q: With `NC(=O)C1CCN(c2ncc(-c3ccc4c(c3)OCCCO4)s2)CC1` as the molecule, how does the Potency read?
A: 0.487 µM (active)

Q: With `O=C(c1ccco1)N1CCN(c2nc(-c3ccc(Br)cc3)cs2)CC1` as the molecule, how does the “activity change, negative = inhibition” value read?
A: -26.7% (inactive)

Q: Which “activity change, negative = inhibition” value does the source give for `CC(C)COc1ccc(-c2csc(N3CCC(C(N)=O)CC3)n2)cc1` here?
A: -19.3% (inactive)

Q: Which “activity change, negative = inhibition” value does the source give for `NC(=O)C1CCN(c2nc(-c3ccccc3)cs2)CC1` here?
A: -16.6% (inactive)

Q: With `NC(=O)C1CCN(c2nc(-c3ccc([N+](=O)[O-])cc3)cs2)CC1` as the molecule, how does the “activity change, negative = inhibition” value read?
A: -14.7% (inactive)

Q: For `COc1cc(OC)cc(-c2csc(N3CCC(C(N)=O)CC3)n2)c1`, which “activity change, negative = inhibition” value is on record?
A: 13.7% (inactive)

Q: With `NC(=O)C1CCN(c2ncc(Br)cn2)CC1` as the molecule, how does the “activity change, negative = inhibition” value read?
A: 9.17% (inactive)

Q: For `NC(=O)N1CCN(c2nc(-c3ccc(Br)cc3)cs2)CC1`, which “activity change, negative = inhibition” value is on record?
A: -14.2% (inactive)

Q: For `O=C(C1CCN(c2nc(-c3ccc(Br)cc3)cs2)CC1)N1CCNCC1`, which “activity change, negative = inhibition” value is on record?
A: 11.6% (inactive)

Q: Which “activity change, negative = inhibition” value does the source give for `Brc1ccc(-c2csc(N3CCC(c4nn[nH]n4)CC3)n2)cc1` here?
A: -18.6% (inactive)
